Molecules are shown by their SMILES. Values joined by “and” are separate entries in the source; they are usually repeats but may differ in a detail not shown here. Equal entries are not always repeated. Compounds without any hit were thinned out: in the full panel of roughly 83,000, 20% have a hit.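 Single-concentration screen, 48 h exposure, 96-well plates. Endpoint: percent growth. Below 10 = active.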 Some compounds were tested as several samples or in several runs, with calls that do not always agree. Active and inactive are the calls of the source.

This assay concerns NCI/ADR-RES ovarian. Nature of the assay: NCI-60 one-dose screen, 48 h (100 = growth as untreated, 0 = no growth, -100 = all killed). Conditions: 10 µM. On the procedure: Growth inhibition of the NCI/ADR-RES human […] tumor cell line is measured as a screen for anti-cancer activity. Cells are grown in 96 well plates and exposed to the test compound for 48 hours. Compounds are tested at a single concentration, which is 10^-5 M for most compounds. The reported endpoint is percent growth (GI% or GIPRCNT), where numbers from 0 - 100% represent growth inhibition, and numbers from -100% - 0 represent cell death. For example, a value of 40 represents 60% growth inhibition. A value of 0 means no net growth occurred over the course of the experiment. A value of -40 indicates 40% of cells at the beginning of the experiment died by the end of the experiment. A value of -100 means all cells are dead at the end of the experiment.
NCI-60 Human Tumor Cell Lines Screen was performed using the standard one-dose NCI protocol, which is described in more detail at https://dtp.cancer.gov/discovery_development/nci-60/default.htm.
Compounds with GIPRCNT values below 10 were considered active. Activity score was based on GIPRCNT using the following formula: […]
Score is 0 for GIPRCNT values of 100 or above, 50 for GIPRCNT values of 0, and 100 for GIPRCNT values of -100.
For `C/C=C/CC(C)C(O)[C@H](NC(=O)[C@@H]1CCCN1C(=O)C(C)(C)NC(=O)CCCCCCCCC)C(=O)N[C@@](C)(CC)C(=O)N[C@@H](CCC(N)=O)C(=O)N[C@H](CCC(N)=O)C(=O)NC(C)(C)C(=O)N[C@@](C)(CC)C(=O)N[C@@H](CCC(N)=O)C(=O)N[C@H](CC(C)C)C(=O)N[C@H](CO)CC(C)C` (stereo not given in full), the growth was 106% (inactive) and -38.7% (active).

Regarding `CC(C)=CCc1c2c(c(O)c3c1O[C@]14C(=C[C@@H]5C[C@H]1C(C)(C)O[C@@]4(C/C=C(/C)C(=O)O)C5=O)C3=O)C=CC(C)(C)O2`, the growth is 4.39% (active).

Consider `CC1=C2C(=O)[C@](C)(CO)C=C2C(=O)[C@](C)(O)C12CC2`, for which the growth is 5.56% (active).

Consider `Cc1ccc(CNc2nc3ccc(OC/C(=C/F)CN)cc3o2)cn1`, for which the growth is 102% (inactive).

`C=C1[C@@H](C)C2[C@H](Cc3ccccc3)NC(=O)[C@]23[C@H](OC(C)=O)/C=C/[C@@](C)(O)C(=O)[C@@H](C)C/C=C/[C@H]3[C@@H]1O` (stereo not given in full): the growth was 98.5% (inactive).

On to `COc1cc(C)c(-c2ccc(OC)c(=O)cc2C)c(OC)c1OC`, for which the growth is -11.5% (active) and 107% (inactive).

Consider `CCCCCCCCCC(=O)N[C@@](C)(CC)C(=O)N1CCC[C@H]1C(=O)N[C@@H](CC(C)C)C(=O)N[C@@](C)(CC)C(=O)N[C@@H](CCC(N)=O)C(=O)N[C@H](CCC(N)=O)C(=O)NC(C)(C)C(=O)NC(C)(C)C(=O)N[C@@H](CCC(N)=O)C(=O)N[C@H](CC(C)C)C(=O)N[C@H](CO)CC(C)C`, for which the growth is -82.9% (active) and -77% (active).

For `NC1CCc2cc(O)c(O)cc2C1` (stereo not given), the growth is 85.6% (inactive).

For `COc1cc2c(O[C@@H]3OC[C@H](O)[C@H](O)[C@H]3O)c3c(c(-c4ccc5c(c4)OCO5)c2cc1OC)C(=O)OC3`, the growth was 90.1% (inactive).

On to `COc1cc2c(O[C@@H]3OC[C@H](OC(C)=O)[C@H](OC(C)=O)[C@H]3O)c3c(c(-c4ccc5c(c4)OCO5)c2cc1OC)C(=O)OC3`, for which the growth is 37.7% (inactive).

Regarding `O=C(CCCc1ccc(N(CCCl)CCCl)cc1)OCc1ccccc1`, the growth was 93.9% (inactive).

Turning to `CC1=C2C(=C[C@@](C)(COC(=O)c3ccc(S(=O)(=O)F)cc3)[C@@H]2OC(=O)c2ccc(S(=O)(=O)F)cc2)C(=O)[C@](C)(O)C12CC2`, the growth is 9.12% (active).

On to `CC1=C(CCC=NNC(N)=O)C2=C(C)C3(CC3)[C@@](C)(O)C(=O)C2=C1`, for which the growth is -18.1% (active).

For `C/C=C/CC(C)C(O)[C@H](NC(=O)[C@@H]1CCCN1C(=O)C(C)(C)NC(=O)CCCCCCCCC)C(=O)NC(C)(C)C(=O)N[C@@H](CCC(N)=O)C(=O)N[C@H](CCC(N)=O)C(=O)NC(C)(C)C(=O)NC(C)(C)C(=O)N[C@@H](CCC(N)=O)C(=O)N[C@H](CC(C)C)C(=O)N[C@H](CO)CC(C)C` (stereo not given in full), the growth was 51.1% (inactive) and 4.23% (active).

Take `CC1=C[C@H]2O[C@@H]3C[C@H]4OC(=O)/C=C\C=C\[C@H]([C@@H](C)O)OCC[C@@H](C)[C@H](O)C(=O)OC[C@@]2(CC1)[C@]4(C)[C@]31CO1`: the growth was -24.9% (active).

As for `CC1=C(CN(O)C(N)=O)C2=C(C)C3(CC3)[C@](C)(O)C(=O)C2=C1`, the growth is 15.9% (inactive).

Regarding `C[C@@H]1C[C@H]2C(=O)O[C@@H](C)C(NC(=O)[C@H](Cc3cc(F)cc(F)c3)NC(=O)Nc3ccc(OS(=O)(=O)F)cc3)C(=O)N3CCC[C@H]3C(=O)N3CCO[C@H](C)[C@H]3C(=O)N[C@@H](CO)C(=O)N2C1` (stereo not given in full), the growth is 99.2% (inactive).

As to `CCC(C)[C@H]1C(=O)O[C@H](C(C)C)C(=O)N(C)[C@@H](C(C)C)C(=O)O[C@H](C(C)C)C(=O)N(C)[C@@H](C(C)C)C(=O)O[C@H](C(C)C)C(=O)N1C` (stereo not given in full), the growth was 5.25% (active).

For `C/C=C/CC(C)C(O)[C@H](NC(=O)[C@@H]1CCCN1C(=O)C(C)(C)NC(=O)CCCCCCC)C(=O)N[C@@](C)(CC)C(=O)N[C@@H](CCC(N)=O)C(=O)N[C@H](CCC(N)=O)C(=O)NC(C)(C)C(=O)NC(C)(C)C(=O)N[C@@H](CCC(N)=O)C(=O)N[C@H](CC(C)C)C(=O)N[C@H](CO)CC(C)C` (stereo not given in full), the growth is 106% (inactive) and 48.9% (inactive).

For `CC(=O)O[C@@H]1[C@@H]2O[C@H]2[C@@](C)(O)C(=O)[C@@H](C)C/C=C/[C@H]2[C@@H]3O[C@]3(C)[C@@H](C)C3[C@H](Cc4ccccc4)NC(=O)[C@@]312` (stereo not given in full), the growth is 82% (inactive).

As to `CC1=C[C@H]2O[C@@H]3C[C@H]4OC(=O)/C=C\C=C\[C@H]([C@@H](C)O)OCC/C(C)=C/C(=O)OC[C@@]2(CC1)[C@]4(C)[C@]31CO1`, the growth is -20% (active).

With `CC(C)(O)/C=C/C(=O)[C@](C)(O)[C@H]1[C@H](O)C[C@@]2(C)[C@H]3CC=C4[C@@H](C[C@H](O)C(=O)C4(C)C)[C@]3(C)C(=O)C[C@]12C`, the growth was 24.7% (inactive).

Consider `C[C@@H]1CCC/C=C/[C@H]2C[C@@H](O)C[C@@H]2[C@@H](O)/C=C/C(=O)O1`, for which the growth is 9.17% (active).

For the compound `N#Cc1nc(-c2ccccc2)oc1N1CCC(S(=O)(=O)F)CC1`, the growth was 104% (inactive).

With `COc1cc(OC)c(S(=O)(=O)N(CCCl)CCCl)cc1C(=O)/C=C/c1ccc(Cl)cc1`, the growth was 52.3% (inactive).

Consider `N#Cc1c(-n2c(Br)c(Br)c3cc(Br)ccc32)[nH]c2c(Br)cc(Br)cc12`, for which the growth is -2.1% (active).

Consider `COc1cccc2c1cc([N+](=O)[O-])c1c(C(=O)O)cc3c(c12)OCO3`, for which the growth was 107% (inactive).

As to `CC1=C2C(=C[C@@](C)(COC(=O)c3ccc(S(=O)(=O)F)cc3)[C@@H]2O)C(=O)[C@](C)(O)C12CC2`, the growth is -3.75% (active).

Consider `CN1C(=O)[C@]23SSC1(C)C(=O)N2[C@H]1Nc2ccccc2C1([C@@]12c4ccccc4N[C@@H]1N1C(=O)C4(C)SS[C@]1(C(=O)N4C)[C@H]2O)[C@@H]3O` (stereo not given in full), for which the growth was -19.4% (active).

Take `COC(=O)[C@H]1[C@@H](O)[C@@]2(O)c3c(OC)cc(OC)cc3O[C@@]2(c2ccc(OC)cc2)[C@@H]1c1ccccc1`: the growth was 0.819% (active).

In the case of `CC1=C2C(=C[C@@](C)(COS(C)(=O)=O)[C@@H]2O)C(=O)[C@](C)(O)C12CC2`, the growth was 0.993% (active).

On to `CC1=C2C(=C[C@@](C)(C=O)[C@@H]2O)C(=O)[C@](C)(O)C12CC2`, for which the growth is 1.41% (active).

Take `C/C=C/CC(C)C(O)[C@H](NC(=O)[C@@H]1CCCN1C(=O)C(C)(C)NC(=O)CCCCCCCCC)C(=O)N[C@@](C)(CC)C(=O)N[C@@H](CCC(N)=O)C(=O)N[C@H](CCC(N)=O)C(=O)NC(C)(C)C(=O)NC(C)(C)C(=O)N[C@@H](CCC(N)=O)C(=O)N[C@H](CC(C)C)C(=O)N[C@H](CO)CC(C)C` (stereo not given in full): the growth was 19.7% (inactive) and 35.4% (inactive).

Regarding `CC1=C(CN(O)C(N)=O)C2=C(C)C3(CC3)[C@@](C)(O)C(=O)C2=C1`, the growth was -5.11% (active).

Turning to `CC1=C[C@H]2O[C@@H]3C[C@@H](O)[C@](C)([C@@]2(C)CC1)[C@@]31CO1`, the growth was 36.1% (inactive).

Take `COc1cc2c(cc1OC)[C@@H]1N(CC2)C(=O)c2ccccc2[C@@]1(C)C(=O)O`: the growth was 106% (inactive).

For the compound `CC(=O)O[C@@H]1C[C@H]2O[C@@H]3C=C(C)CC[C@]3(C)[C@]1(C)[C@]21CO1`, the growth was 14.6% (inactive).

As to `COC1[C@@H]2C[C@H]3C(C)(C)O[C@@](C/C=C(/C)C(=O)O)(C2=O)[C@]32Oc3c(CC=C(C)C)c4c(c(O)c3C(=O)[C@H]12)C=CC(C)(C)O4` (stereo not given in full), the growth was -10.9% (active).

For `CN(CCF)/N=N/c1nc[nH]c1C(N)=O`, the growth is 32.5% (inactive).

Regarding `C/C=C\C(=O)O[C@@H]1CC2O[C@@H]3C=C(C)C(=O)C[C@]3(C)[C@]1(C)[C@]21CO1`, the growth was -3.97% (active).

The values are drawn from PubChem BioAssay (NCI).
